# Results taken from ChEMBL document CHEMBL1961873, “Compounds: GSK PKIS; Assays: Nanosyn kinase panel” (2012).
# “And” between values parts separate entries of the source, which are not always exact repeats. Equal values may be shown once.
# Assays:
# [1] = target: Protein kinase C gamma type (Homo sapiens) (UniProt P05129); conditions: at 1 µM;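 also: each value is an averaged percent inhibition of the enzyme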
# [2] = target: T1, Protein kinase C iota type (Homo sapiens) (UniProt P41743); conditions: at 0.1 µM
# T1 sequence (whole entry): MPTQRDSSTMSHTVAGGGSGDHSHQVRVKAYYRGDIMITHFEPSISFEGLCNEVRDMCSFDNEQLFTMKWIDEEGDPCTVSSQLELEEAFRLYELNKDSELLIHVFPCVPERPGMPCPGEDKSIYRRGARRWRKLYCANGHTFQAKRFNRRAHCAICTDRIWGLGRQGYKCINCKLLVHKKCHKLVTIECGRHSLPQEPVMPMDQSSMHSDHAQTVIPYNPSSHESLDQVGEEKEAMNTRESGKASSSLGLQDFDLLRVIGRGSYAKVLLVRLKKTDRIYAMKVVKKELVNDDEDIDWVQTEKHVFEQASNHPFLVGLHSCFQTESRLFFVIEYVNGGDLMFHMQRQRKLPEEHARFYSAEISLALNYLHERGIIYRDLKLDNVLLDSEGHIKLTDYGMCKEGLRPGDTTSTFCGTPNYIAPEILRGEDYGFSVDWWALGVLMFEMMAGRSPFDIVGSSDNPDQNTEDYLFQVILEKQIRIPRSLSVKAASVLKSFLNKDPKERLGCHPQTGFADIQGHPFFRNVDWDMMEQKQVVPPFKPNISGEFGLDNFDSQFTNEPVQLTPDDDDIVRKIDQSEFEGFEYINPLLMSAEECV
# [3] = target: T1, Protein kinase C iota type (Homo sapiens); conditions: at 1 µM
# [4] = target: Protein kinase C theta type (Homo sapiens) (UniProt Q04759); conditions: at 0.1 µM
# [5] = target: Protein kinase C theta type (Homo sapiens) (UniProt Q04759); conditions: at 1 µM
# [6] = target: Protein kinase C beta type (Homo sapiens) (UniProt P05771); conditions: at 0.1 µM
# [7] = target: Protein kinase C beta type (Homo sapiens) (UniProt P05771); conditions: at 1 µM
# [8] = target: T2, Serine/threonine-protein kinase D1 (Homo sapiens) (UniProt Q15139); conditions: at 0.1 µM
# T2 sequence (whole entry): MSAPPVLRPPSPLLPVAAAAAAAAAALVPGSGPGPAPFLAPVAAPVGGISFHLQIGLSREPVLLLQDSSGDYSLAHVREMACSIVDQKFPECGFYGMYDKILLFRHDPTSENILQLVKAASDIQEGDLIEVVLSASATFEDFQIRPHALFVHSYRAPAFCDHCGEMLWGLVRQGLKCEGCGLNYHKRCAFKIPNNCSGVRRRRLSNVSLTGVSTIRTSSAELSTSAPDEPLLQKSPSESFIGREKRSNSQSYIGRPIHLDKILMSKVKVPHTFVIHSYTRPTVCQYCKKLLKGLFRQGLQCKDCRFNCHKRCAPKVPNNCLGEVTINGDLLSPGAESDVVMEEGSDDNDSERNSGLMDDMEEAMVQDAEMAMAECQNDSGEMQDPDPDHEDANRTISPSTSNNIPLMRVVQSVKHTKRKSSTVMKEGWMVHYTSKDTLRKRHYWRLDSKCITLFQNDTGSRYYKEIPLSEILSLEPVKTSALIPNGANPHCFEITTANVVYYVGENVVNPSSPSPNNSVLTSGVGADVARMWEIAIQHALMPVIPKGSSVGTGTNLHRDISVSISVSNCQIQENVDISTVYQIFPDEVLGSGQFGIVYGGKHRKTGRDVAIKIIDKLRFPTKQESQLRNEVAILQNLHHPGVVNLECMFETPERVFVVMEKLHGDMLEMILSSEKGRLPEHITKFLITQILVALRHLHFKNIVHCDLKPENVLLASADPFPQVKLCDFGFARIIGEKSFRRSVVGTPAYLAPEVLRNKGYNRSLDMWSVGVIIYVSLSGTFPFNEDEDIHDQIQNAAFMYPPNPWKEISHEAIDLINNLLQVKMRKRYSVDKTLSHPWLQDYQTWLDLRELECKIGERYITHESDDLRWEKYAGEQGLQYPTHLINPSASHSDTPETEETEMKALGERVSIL
# [9] = target: T2, Serine/threonine-protein kinase D1 (Homo sapiens); conditions: at 1 µM
# [10] = target: T3, Serine/threonine-protein kinase D2 (Homo sapiens) (UniProt Q9BZL6); conditions: at 0.1 µM
# T3 sequence (whole entry): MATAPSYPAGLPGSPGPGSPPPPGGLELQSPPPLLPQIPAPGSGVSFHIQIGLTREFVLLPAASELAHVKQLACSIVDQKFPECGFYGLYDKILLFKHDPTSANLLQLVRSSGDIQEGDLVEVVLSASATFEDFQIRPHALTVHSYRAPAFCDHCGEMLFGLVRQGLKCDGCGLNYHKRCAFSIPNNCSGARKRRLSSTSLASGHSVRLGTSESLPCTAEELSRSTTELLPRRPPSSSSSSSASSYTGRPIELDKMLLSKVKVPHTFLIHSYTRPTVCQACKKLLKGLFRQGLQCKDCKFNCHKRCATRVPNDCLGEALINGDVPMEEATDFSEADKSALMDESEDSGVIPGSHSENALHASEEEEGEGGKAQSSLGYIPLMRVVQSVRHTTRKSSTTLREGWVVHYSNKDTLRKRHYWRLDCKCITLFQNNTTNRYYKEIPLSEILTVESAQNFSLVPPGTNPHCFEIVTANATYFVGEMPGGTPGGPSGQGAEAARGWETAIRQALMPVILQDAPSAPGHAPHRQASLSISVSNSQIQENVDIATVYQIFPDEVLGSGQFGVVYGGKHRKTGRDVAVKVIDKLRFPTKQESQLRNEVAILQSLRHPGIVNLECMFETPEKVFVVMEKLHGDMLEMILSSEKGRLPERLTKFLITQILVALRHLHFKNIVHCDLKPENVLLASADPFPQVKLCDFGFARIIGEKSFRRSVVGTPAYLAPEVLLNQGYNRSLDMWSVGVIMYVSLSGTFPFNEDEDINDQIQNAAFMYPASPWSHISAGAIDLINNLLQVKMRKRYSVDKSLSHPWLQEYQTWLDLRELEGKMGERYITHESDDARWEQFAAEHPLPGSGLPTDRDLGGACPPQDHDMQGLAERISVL
# [11] = target: T3, Serine/threonine-protein kinase D2 (Homo sapiens); conditions: at 1 µM
# [12] = target: T4, Serine/threonine-protein kinase D3 (Homo sapiens) (UniProt O94806); conditions: at 0.1 µM
# T4 sequence (whole entry): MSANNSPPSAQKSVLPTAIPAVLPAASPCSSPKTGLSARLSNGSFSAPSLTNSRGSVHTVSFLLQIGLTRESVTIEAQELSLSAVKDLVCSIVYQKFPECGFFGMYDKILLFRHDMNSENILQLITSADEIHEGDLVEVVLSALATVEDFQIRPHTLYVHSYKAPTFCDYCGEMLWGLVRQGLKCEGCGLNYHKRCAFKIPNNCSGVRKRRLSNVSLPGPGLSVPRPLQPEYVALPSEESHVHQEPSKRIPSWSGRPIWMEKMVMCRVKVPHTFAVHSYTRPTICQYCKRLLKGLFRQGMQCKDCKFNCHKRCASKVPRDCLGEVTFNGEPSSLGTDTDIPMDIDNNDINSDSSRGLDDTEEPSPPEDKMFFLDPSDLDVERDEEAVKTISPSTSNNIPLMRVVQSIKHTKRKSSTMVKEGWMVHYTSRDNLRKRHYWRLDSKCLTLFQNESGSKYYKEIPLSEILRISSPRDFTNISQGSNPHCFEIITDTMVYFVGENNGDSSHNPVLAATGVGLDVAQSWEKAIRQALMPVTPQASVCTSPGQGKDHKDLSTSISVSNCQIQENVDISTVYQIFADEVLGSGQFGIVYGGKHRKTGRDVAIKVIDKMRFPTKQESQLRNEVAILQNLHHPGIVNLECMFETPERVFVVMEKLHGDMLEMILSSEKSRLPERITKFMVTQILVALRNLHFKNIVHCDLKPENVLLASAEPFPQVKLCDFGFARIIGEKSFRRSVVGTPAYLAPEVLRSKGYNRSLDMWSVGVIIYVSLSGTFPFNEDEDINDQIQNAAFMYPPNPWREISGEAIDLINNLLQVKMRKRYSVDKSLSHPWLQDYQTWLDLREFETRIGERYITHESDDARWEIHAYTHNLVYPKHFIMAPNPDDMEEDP
# [13] = target: T4, Serine/threonine-protein kinase D3 (Homo sapiens); conditions: at 1 µM
# [14] = target: T5, cGMP-dependent protein kinase 1 (Homo sapiens) (UniProt Q13976); conditions: at 0.1 µM
# T5 sequence (whole entry): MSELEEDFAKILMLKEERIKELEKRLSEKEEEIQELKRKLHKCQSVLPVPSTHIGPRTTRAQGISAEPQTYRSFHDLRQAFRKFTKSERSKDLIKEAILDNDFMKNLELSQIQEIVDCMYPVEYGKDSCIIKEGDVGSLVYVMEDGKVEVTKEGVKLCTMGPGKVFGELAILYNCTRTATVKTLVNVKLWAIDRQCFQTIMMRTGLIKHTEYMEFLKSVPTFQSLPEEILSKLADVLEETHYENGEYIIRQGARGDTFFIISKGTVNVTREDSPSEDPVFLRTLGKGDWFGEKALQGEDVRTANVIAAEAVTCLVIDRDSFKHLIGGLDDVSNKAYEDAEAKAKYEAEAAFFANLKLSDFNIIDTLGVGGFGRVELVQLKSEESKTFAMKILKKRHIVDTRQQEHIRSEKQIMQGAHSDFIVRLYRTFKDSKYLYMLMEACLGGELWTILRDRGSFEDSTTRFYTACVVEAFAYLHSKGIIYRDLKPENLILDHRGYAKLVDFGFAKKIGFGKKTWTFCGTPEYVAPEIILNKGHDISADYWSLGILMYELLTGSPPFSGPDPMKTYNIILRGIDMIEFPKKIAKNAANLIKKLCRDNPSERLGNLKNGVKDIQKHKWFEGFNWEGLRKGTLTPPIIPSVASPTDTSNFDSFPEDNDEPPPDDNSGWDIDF
# [15] = target: T5, cGMP-dependent protein kinase 1 (Homo sapiens); conditions: at 1 µM
# [16] = target: T6, cGMP-dependent protein kinase 2 (Homo sapiens) (UniProt Q13237); conditions: at 0.1 µM
# T6 sequence (whole entry): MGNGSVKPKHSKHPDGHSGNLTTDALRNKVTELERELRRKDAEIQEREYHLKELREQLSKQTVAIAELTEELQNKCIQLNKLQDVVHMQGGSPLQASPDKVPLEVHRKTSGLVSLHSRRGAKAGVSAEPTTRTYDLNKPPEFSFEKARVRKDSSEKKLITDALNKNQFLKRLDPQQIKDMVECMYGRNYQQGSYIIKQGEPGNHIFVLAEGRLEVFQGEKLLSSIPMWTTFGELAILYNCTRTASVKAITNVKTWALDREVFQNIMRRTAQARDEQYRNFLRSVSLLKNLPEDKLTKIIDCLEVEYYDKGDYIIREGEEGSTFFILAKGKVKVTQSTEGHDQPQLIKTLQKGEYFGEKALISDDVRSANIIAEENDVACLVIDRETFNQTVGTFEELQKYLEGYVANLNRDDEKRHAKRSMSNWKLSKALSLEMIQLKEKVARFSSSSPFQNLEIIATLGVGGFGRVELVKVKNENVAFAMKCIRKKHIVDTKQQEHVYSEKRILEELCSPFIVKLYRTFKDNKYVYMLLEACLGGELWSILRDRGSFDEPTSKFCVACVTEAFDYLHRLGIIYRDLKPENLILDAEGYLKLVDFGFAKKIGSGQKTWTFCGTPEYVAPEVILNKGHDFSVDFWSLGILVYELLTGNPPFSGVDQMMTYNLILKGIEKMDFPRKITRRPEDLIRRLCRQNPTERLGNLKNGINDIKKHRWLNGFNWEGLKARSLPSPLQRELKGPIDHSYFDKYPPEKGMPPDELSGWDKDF
# [17] = target: T6, cGMP-dependent protein kinase 2 (Homo sapiens); conditions: at 1 µM
# [18] = target: T7, cAMP-dependent protein kinase catalytic subunit PRKX (Homo sapiens) (UniProt P51817); conditions: at 0.1 µM
# T7 sequence (whole entry): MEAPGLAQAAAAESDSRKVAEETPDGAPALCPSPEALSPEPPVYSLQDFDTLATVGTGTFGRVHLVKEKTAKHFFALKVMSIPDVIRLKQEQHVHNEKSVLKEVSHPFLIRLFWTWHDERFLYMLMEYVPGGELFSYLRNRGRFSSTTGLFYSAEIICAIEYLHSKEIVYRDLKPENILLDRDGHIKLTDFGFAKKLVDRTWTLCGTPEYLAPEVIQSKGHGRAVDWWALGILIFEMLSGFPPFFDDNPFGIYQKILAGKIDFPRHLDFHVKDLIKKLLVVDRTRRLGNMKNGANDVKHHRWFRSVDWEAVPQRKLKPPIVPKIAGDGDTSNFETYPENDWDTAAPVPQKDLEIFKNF
# [19] = target: T7, cAMP-dependent protein kinase catalytic subunit PRKX (Homo sapiens); conditions: at 1 µM
# [20] = target: Rho-associated protein kinase 1 (Homo sapiens) (UniProt Q13464); conditions: at 0.1 µM;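 also: values are mean percent inhibition of ROCK1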
# Sequence of Rho-associated protein kinase 1 (Homo sapiens) (Q13464 2-1354 limits assumed): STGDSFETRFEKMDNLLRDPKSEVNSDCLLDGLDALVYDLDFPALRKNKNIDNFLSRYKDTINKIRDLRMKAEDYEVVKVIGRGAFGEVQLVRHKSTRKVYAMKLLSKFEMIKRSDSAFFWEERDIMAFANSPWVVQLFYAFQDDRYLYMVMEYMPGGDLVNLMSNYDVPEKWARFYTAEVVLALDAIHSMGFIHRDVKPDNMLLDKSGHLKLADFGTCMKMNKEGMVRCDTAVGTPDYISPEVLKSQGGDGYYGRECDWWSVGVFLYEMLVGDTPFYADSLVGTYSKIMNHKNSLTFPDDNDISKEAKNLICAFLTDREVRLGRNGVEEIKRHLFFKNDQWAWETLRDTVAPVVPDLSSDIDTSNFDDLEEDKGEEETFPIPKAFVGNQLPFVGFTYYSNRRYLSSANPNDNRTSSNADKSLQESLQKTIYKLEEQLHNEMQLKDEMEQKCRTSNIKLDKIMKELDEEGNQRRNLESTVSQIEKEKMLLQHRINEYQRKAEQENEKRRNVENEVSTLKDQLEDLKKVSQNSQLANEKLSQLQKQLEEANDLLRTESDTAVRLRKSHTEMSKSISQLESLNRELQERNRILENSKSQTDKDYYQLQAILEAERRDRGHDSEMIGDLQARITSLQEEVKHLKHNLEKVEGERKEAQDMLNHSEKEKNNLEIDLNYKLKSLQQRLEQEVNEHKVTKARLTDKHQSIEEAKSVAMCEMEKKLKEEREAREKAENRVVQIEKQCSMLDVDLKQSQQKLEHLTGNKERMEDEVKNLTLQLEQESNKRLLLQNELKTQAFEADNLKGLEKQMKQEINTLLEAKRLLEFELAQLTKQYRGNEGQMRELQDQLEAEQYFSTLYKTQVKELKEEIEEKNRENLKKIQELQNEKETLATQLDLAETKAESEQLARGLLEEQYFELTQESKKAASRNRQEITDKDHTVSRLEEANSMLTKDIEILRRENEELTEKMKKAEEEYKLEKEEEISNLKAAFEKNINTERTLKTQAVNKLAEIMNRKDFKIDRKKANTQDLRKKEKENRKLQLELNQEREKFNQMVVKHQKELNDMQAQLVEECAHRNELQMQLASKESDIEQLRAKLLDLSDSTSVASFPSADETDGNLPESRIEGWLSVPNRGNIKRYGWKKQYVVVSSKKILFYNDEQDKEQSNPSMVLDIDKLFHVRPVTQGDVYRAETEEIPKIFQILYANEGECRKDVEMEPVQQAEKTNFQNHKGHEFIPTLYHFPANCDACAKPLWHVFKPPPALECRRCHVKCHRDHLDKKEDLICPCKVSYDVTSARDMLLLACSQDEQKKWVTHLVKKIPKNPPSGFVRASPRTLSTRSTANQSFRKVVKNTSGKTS
# Sequence of Protein kinase C beta type (Homo sapiens) (P05771 2-671 limits assumed): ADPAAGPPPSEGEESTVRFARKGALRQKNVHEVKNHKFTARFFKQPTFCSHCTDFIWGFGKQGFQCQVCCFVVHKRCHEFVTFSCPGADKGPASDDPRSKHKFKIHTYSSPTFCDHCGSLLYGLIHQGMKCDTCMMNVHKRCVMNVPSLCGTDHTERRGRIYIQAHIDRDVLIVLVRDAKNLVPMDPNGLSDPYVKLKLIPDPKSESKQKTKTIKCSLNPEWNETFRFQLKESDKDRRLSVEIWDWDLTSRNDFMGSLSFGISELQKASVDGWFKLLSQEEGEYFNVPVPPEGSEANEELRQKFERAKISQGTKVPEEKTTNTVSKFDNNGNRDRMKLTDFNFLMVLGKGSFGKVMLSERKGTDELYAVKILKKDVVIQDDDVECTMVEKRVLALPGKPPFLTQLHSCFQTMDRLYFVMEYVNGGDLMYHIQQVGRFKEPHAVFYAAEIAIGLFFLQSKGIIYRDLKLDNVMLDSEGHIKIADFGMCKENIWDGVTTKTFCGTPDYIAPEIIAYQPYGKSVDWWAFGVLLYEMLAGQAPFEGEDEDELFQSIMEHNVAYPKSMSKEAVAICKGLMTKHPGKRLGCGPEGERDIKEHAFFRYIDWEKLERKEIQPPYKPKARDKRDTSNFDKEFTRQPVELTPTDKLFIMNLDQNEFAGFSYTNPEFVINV
# Sequence of Protein kinase C theta type (Homo sapiens) (Q04759 whole entry, looked up): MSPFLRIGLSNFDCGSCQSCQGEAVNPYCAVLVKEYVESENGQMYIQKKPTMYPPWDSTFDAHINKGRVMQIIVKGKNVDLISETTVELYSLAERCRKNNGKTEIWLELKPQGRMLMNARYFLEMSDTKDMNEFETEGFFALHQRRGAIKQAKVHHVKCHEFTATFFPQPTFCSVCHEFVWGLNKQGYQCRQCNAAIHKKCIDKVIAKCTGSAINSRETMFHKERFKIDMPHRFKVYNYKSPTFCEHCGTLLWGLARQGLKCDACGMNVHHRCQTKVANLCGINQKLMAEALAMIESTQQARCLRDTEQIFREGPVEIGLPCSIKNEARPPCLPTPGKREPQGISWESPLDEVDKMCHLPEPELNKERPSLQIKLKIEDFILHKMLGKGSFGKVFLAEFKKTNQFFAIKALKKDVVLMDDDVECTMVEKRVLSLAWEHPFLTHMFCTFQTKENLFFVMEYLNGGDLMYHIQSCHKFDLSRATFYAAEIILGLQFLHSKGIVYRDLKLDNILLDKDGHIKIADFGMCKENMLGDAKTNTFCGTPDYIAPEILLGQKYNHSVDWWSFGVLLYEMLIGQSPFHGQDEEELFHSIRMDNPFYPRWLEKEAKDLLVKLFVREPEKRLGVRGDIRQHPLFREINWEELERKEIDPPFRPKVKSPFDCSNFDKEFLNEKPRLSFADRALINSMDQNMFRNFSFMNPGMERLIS
smiles,measurement,setting,value
CN1CCN(Cc2ccc(-c3cc4ncnc(Nc5ccc(OCc6cccc(F)c6)c(Cl)c5)c4s3)o2)CC1,inhibition,[1],1.46% and 6.95%
same,inhibition,[2],1.42% and 1.16%
same,inhibition,[3],1.76% and 1.19%
same,inhibition,[4],1.25% and 2.92%
same,inhibition,[5],0.89% and 4.95%
same,inhibition,[6],0.98% and 1.08%
same,inhibition,[7],2.27% and 3.9%
same,inhibition,[8],3.21% and 5.57%
same,inhibition,[9],6.44% and 7.02%
same,inhibition,[10],2.14% and 5.13%
same,inhibition,[11],4.28% and 7.23%
same,inhibition,[12],2.56% and 5.35%
same,inhibition,[13],4.4% and 6.3%
same,inhibition,[14],2.05% and 4.47%
same,inhibition,[15],1.78% and 7.9%
same,inhibition,[16],0.82% and 2.4%
same,inhibition,[17],0.79% and 5.44%
same,inhibition,[18],1.82% and 3.39%
same,inhibition,[19],1.45% and 5.71%
same,inhibition,[20],1.65% and 1.83%
